The source of these data is PubChem BioAssay.

The subject of assay [1] is Plasmodium falciparum Sir2 (PF13_0152, Sir2A). In words: Plasmodium falciparum Sir2A binding compounds – biochemical, small-molecule microarray, 635 nm fluorescence, primary screen (AID 1098).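 Note: score merges spot fluorescence intensity with its signal-to-noise ratio.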 The settings on record: fluorescence 635 nm, higher = more signal.
Assay [2] is described as follows: probe aDKK1 binding to arrayed compounds – biochemical, biotinylated probe, 635/667 nm fluorescence, primary screen (AID 1099).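 Note: score merges 667nm spot fluorescence with signal to noise across triplicate slides.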 The note with it: small-molecule microarray, higher = more signal.
A short description of assay [3]: probe aCHRDL2 binding to arrayed compounds – biochemical, biotinylated probe, 635/667 nm fluorescence, primary screen (AID 1100). The settings on record: small-molecule microarray, higher = more signal.
The nature of assay [4]: change in splice reporter luminescence, either direction, cell-based, HEK293, spliceosome inhibition project, primary screen (AID 1101).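 Note: HEK293 cells carrying a splicing-competent luciferase reporter gene; test concentration not given here.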 The settings on record: HEK293 splicing luciferase reporter, 24 h, higher = more signal, called active from +8 up or from −8 down.
Assay [5] addresses Fibroblast growth factor 10 (Homo sapiens) (UniProt O15520). Briefly: compounds binding fibroblast growth factor 10 – biochemical, small-molecule microarray, 635 nm fluorescence, primary screen (AID 1102). The settings on record: FGF10 binding, fluorescence 635 nm, higher = more signal.
Assay [6] relates to glycogen synthase kinase-3 (GSK3A per assay name; protocol says GSK3B). In words: compounds binding glycogen synthase kinase-3 – biochemical, small-molecule microarray, 635 nm fluorescence, GSK3A, primary screen (AID 1103). Note: the record names both GSK3A and GSK3B. The settings on record: fluorescence 635 nm, higher = more signal.
The target in assay [7] is Epidermal growth factor receptor (Homo sapiens) (UniProt P00533). In words: compounds binding epidermal growth factor receptor – biochemical, small-molecule microarray, 635 nm fluorescence, primary screen (AID 1104).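 Note: score merges 667 nm emission intensity with spot signal to noise over triplicate slides.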 The settings on record: EGFR binding, higher = more signal.
Assay [8] has as its target Follistatin-related protein 3 (Homo sapiens) (UniProt O95633). Briefly: compounds binding follistatin-related protein 3 – biochemical, small-molecule microarray, 635 nm fluorescence, primary screen (AID 1105).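 Note: score merges emission near 667 nm and signal to noise per printed spot across three slides.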 The note with it: FSTL3 binding, higher = more signal.
Assay [9] deals with Dickkopf-related protein 1 (Homo sapiens) (UniProt O94907). Briefly: small molecules binding DKK1 protein – biochemical, small-molecule microarray, 635 nm fluorescence scan, primary screen (AID 1106).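 Note: score merges emission near 667 nm with signal to noise over three replicate slides.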 The settings on record: higher = more signal.
In assay [10] the test system is Inhibin beta A chain (activin A). In words: small molecules binding activin A – biochemical, small-molecule microarray, 635 nm fluorescence scan, primary screen (AID 1107).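 Note: mouse activin A protein probed at 4.33 µg/mL on printed slides; score merges bound-protein fluorescence near 667 nm with spot signal-to-noise.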 The note with it: INHBA, higher = more signal.
Assay [11] concerns Human papillomavirus type 1a protein E7 (residues 44-93). In words: small molecules binding HPV E7 44-93 – biochemical, small-molecule microarray, residues 44-93, 635 nm fluorescence, primary screen (AID 1108).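 Note: E7 fragment applied at 1 µg/mL in TBST for 1 h at 4 C; score combines spot fluorescence with its signal to noise ratio.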 The settings on record: fluorescence 635 nm, higher = more signal.
A short description of assay [12]: hepatitis C replication reporter changes, two-sided – Huh7 cells, luciferase reporter, HCV replication inhibitor project, primary screen (AID 1109).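 Note: huh7 hepatoma cells harbouring a luciferase neomycin HCV replicon reporter; luciferase luminescence as measure of HCV replicon replication; test concentration not given here.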 The settings on record: Huh7 HCV replicon luciferase reporter, 48 h; higher = more signal. Background: Reporter assays use an easily measured gene product as a stand-in for the process of interest.
Assay [13] addresses Left-right determination factor 2 (Homo sapiens) (UniProt O00292). In words: small molecules binding LEFTY2 protein – biochemical, small-molecule microarray, 635 nm fluorescence scan, primary screen (AID 1110). The note with it: higher = more signal.
Assay [14] addresses Calmodulin-1 (Homo sapiens) (UniProt P0DP23). Briefly: small molecules binding calmodulin-1 with EGTA – biochemical, small-molecule microarray, Cy5-labelled CALM1, profiling panel (AID 1111).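 Note: labelled calmodulin applied in Tris saline Tween buffer holding calcium plus EGTA and DTT.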 The settings on record: Cy5-CALM1 binding fluorescence, higher = more signal.
Assay [15] shares this target. Briefly: small molecules binding Ca-loaded calmodulin-1 – biochemical, small-molecule microarray, Cy5-labelled CALM1, plus calcium, artefact control for SMM control-protein annotation, profiling panel (AID 1112).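 Note: score merges spot fluorescence with signal to noise from triplicate slides.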 The settings on record: Cy5-CALM1 binding fluorescence, higher = more signal.
A short description of assay [16]: probe aWnt5a binding to arrayed compounds – biochemical, biotinylated probe, 635/667 nm fluorescence, primary screen (AID 1113).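 Note: score merges 667 nm fluorescence intensity with signal-to-noise per printed feature.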 The note with it: small-molecule microarray, higher = more signal.
The nature of assay [17]: probe aShh binding to arrayed compounds – biochemical, biotinylated probe, 635/667 nm fluorescence, primary screen (AID 1114).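 Note: probe is biotin-labelled aShh protein from a stem cell growth factor screen; measures binding of labelled protein to compounds printed on the slide; score merges feature fluorescence at 667 nm with signal-to-noise.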 The note with it: small-molecule microarray, higher = more signal.
The nature of assay [18]: probe aNog binding to arrayed compounds – biochemical, biotinylated probe, 635/667 nm fluorescence, primary screen (AID 1115).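 Note: probe is biotinylated aNog protein used at 0.15 µg/mL for 1 h at 4 C; z-score combines 667 nm fluorescence of each spot with its signal to noise.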 The note with it: small-molecule microarray, higher = more signal.
Assay [19] addresses Torsin-1A-interacting protein 1 (Homo sapiens) (UniProt Q5JTV8). In words: compound microarray binding of lysate hLAP1 – cell lysate, small-molecule microarray, COS7 lysate, 635/667 nm fluorescence, primary screen (AID 1116). The settings on record: 635 nm fluorescence, higher = more signal.
Assay [20] addresses Alpha-bungarotoxin (Bungarus multicinctus) (UniProt P60615). In words: compounds binding labelled alpha-BTX control protein – biochemical, small-molecule microarray, Alexa647 label, 635/667 nm fluorescence, artefact control for SMM control protein annotation, profiling panel (AID 1117). The note with it: alpha-BTX-A647 binding fluorescence, higher = more signal.

Calls of active or inactive are those of the source.

Epidermal growth factor receptor (Homo sapiens), sequence (P00533 whole entry, looked up): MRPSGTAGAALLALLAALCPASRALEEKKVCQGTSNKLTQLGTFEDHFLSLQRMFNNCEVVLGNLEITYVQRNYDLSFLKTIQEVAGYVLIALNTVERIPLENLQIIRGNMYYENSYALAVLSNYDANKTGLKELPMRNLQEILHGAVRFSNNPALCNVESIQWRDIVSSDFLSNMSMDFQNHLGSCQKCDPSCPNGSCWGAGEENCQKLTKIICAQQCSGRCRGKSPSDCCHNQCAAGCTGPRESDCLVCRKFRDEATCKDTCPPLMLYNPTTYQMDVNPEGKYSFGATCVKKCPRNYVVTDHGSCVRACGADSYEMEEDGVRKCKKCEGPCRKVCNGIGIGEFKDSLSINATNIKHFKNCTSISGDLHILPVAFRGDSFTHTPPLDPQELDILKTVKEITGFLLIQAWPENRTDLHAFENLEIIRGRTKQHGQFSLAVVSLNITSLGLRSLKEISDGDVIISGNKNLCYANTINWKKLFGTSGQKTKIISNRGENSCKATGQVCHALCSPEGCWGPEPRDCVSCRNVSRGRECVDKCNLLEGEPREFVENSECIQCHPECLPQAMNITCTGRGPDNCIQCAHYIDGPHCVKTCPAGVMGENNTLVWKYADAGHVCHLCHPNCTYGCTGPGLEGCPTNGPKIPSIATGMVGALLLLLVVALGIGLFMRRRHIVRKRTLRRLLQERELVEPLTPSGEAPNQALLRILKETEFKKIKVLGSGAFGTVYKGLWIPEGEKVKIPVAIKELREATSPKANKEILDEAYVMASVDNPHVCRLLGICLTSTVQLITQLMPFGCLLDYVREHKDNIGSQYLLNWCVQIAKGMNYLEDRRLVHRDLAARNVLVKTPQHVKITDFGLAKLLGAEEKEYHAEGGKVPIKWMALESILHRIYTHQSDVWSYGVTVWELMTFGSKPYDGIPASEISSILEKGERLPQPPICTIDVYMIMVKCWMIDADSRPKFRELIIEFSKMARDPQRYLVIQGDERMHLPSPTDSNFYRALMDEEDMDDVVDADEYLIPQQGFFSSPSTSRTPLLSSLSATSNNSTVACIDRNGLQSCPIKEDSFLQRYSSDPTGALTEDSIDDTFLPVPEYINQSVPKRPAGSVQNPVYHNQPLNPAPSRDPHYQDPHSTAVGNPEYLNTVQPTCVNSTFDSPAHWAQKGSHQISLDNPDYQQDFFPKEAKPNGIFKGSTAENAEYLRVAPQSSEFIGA
Follistatin-related protein 3 (Homo sapiens), sequence (O95633 whole entry, looked up): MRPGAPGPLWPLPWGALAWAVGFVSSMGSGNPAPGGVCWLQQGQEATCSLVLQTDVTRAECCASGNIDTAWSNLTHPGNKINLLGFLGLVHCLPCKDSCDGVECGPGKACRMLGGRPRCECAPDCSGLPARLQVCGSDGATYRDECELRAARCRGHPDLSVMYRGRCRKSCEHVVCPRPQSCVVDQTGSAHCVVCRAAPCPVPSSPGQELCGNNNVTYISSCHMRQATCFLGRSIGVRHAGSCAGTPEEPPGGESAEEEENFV
Torsin-1A-interacting protein 1 (Homo sapiens), sequence (Q5JTV8 whole entry, looked up): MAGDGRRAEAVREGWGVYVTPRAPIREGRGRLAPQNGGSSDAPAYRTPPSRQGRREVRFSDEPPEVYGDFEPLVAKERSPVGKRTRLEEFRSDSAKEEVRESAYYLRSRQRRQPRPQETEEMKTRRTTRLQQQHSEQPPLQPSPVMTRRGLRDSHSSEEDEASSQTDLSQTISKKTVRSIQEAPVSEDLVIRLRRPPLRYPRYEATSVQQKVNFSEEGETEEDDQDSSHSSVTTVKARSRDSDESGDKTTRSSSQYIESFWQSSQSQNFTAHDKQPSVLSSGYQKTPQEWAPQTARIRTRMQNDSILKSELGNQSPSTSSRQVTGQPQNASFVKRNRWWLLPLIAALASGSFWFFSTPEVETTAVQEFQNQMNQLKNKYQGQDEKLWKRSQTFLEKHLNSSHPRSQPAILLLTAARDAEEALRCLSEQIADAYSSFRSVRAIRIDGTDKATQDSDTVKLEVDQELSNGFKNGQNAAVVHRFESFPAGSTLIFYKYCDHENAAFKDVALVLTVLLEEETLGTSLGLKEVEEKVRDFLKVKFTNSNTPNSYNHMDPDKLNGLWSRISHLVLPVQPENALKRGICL
Dickkopf-related protein 1 (Homo sapiens), sequence (O94907 whole entry, looked up): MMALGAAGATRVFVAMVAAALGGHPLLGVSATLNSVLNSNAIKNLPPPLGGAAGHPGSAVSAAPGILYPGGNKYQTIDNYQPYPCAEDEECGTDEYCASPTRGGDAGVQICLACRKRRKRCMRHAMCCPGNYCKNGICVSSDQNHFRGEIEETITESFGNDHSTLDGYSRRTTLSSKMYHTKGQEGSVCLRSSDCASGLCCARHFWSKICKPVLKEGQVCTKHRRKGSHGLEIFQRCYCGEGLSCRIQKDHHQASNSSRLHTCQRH
Left-right determination factor 2 (Homo sapiens), sequence (O00292 whole entry, looked up): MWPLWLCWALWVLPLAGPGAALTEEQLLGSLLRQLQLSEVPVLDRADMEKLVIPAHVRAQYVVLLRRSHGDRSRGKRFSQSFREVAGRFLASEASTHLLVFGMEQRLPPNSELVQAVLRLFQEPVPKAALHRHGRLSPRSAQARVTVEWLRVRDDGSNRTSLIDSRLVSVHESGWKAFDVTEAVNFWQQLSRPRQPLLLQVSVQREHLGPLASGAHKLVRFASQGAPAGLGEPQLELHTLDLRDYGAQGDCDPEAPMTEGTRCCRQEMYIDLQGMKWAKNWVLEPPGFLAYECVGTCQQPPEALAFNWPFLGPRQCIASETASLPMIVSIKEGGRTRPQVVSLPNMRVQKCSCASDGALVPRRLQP
Alpha-bungarotoxin (Bungarus multicinctus), sequence (P60615 whole entry, looked up): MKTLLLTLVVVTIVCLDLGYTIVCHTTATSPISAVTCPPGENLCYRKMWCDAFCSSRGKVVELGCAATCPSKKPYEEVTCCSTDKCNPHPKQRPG
Fibroblast growth factor 10 (Homo sapiens), sequence (O15520 whole entry, looked up): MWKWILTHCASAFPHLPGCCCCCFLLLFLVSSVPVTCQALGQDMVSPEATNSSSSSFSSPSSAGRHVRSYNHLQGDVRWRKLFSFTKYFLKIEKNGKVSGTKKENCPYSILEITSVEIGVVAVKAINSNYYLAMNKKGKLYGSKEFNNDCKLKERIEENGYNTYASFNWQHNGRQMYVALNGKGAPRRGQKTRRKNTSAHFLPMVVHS

Regarding `COC(=O)C(CC#Cc1ccc2c(c1)[C@]1(C(=O)N2)[C@H](c2ccc(OCCO)cc2)N2[C@H](c3ccccc3)[C@H](c3ccccc3)OC(=O)[C@H]2[C@@H]1C(=O)Nc1nc2ccccc2s1)C(=O)OC`, the composite z-score is 0.842 in [1]; -0.348 in assay [2]; 0.0051 in assay [3]; 1.03 in assay [5]; 1.28 in [6]; 0.313 in [7]. In addition, the composite z-score in assay [8] turned out to be 1.09; in assay [9], 0.42; in assay [10], 0.0864; in [11], 1.4; in assay [13], 0.582; in assay [14], 1.55. Besides, the composite z-score in [15] was 0.489; in [16] it was -0.0195; in [17], -0.0119; in assay [18] it was -0.267; in assay [19] it was 1.03; in assay [20], 1.11. Moreover, the results for the z-score in [4] and in [12] were -0.0218 (inactive) and -1.65, respectively.
Turning to `COc1ccc([Si](C)(C)[C@H]2[C@H](CCO)O[C@@]3(C(=O)N(Cc4ccc(N(C=O)c5ccccc5)cc4)c4ccccc43)[C@@H]2C)cc1`, the composite z-score in [1] was -0.0179; in assay [2], -0.214; in [3], 0.479; in [5], -0.697; in [6], -1.09; in [7], -0.969. In addition, the composite z-score in assay [8] was -0.251; in [9], -0.36; in [10], 0.213; in assay [11], -0.2; in [13], -0.677; in assay [14] it was 0.625. For the same compound, the composite z-score was 1.01 in assay [15]; -0.124 in assay [16]; -0.0553 in [17]; -0.14 in [18]; 0.34 in assay [19]; 0.158 in [20]. Also, the z-score in assay [4] is -1.07 (inactive); in assay [12], -4.65.
Turning to `CCOC(=O)C[C@H]1[C@H](OC(=O)c2ccc(-c3ccccc3)cc2)[C@@H](NC(=O)Cc2ccc(OC)cc2)c2cc(OCCCO)ccc2N1C(=O)c1ccccc1`, the composite z-score in [1] was -0.168; in assay [2], 0.18; in assay [3], 0.294; in [5], 0.219; in assay [6], -0.454; in assay [7] it was -0.165. For the same compound, the composite z-score is -0.0876 in [8]; -0.384 in assay [9]; 0.407 in [10]; 0.269 in assay [11]; -0.458 in assay [13]; 0.211 in assay [14]. Further, the composite z-score in assay [15] is 0.0935; in [16], -0.0643; in [17], -0.17; in assay [18] it was -0.306; in [19] it was 0.294; in [20] it was 0.582. In addition, the z-score in assay [4] was 0.122 (inactive); in assay [12], -0.898.
On to `C=CCNC(=O)[C@H]1[C@@H]2C(=O)O[C@@H](c3ccccc3)[C@@H](c3ccccc3)N2[C@@H](c2ccccc2OCCO)[C@]12C(=O)Nc1ccc(C#CCC(C(=O)OC)C(=O)OC)cc12`, for which the composite z-score in assay [1] is 0.797; in assay [2], 0.309; in [3], 0.973; in assay [5] it was 1.26; in assay [6], 1.33; in assay [7] it was 1.15. In addition, the composite z-score in assay [8] is 1.37; in assay [9], 1.23; in assay [10], 0.568; in assay [11] it was 1.46; in assay [13] it was 1.07; in assay [14] it was 2.02. The composite z-score in assay [15] amounted to 1.24; in assay [16], 0.0914; in [17], 0.224; in assay [18], 0.46; in assay [19], 1.37; in assay [20] it was 2.13. The results for the z-score in assay [4] and in [12] were -2.39 (inactive) and -2.33, respectively.
`O=C1C2C=CC(C(O)CCc3ccccc3)N(Nc3ccccc3F)C2C(=O)N1c1ccccc1` (stereo not given): the composite z-score in [1] came out at 1.17; in assay [2], 0.909; in assay [3] it was 1.09; in assay [5] it was 1.25; in assay [6], 1.31; in assay [7] it was 0.359. In addition, the composite z-score was 1.31 in [8]; -0.242 in assay [9]; 1.04 in assay [10]; 1.29 in [11]; -0.208 in assay [13]; 0.611 in [14]. The composite z-score in assay [15] was determined as 0.11; in assay [16], 0.229; in assay [17], 0.13; in [18] it was 1.03; in [19], 1; in assay [20] it was 0.324. Besides, the z-score was -0.0383 (inactive) in assay [4] and -0.83 in [12].
Regarding `COCCCNC(=O)[C@]1(CCC(=O)OC(C)(C)C)N=C(c2ccc(OCCCO)cc2)O[C@@H]1c1ccccc1CN=[N+]=[N-]`, the composite z-score in assay [1] is 1.42; in assay [2], 0.639; in assay [3], 0.608; in assay [5], 1.41; in [6], 1.3; in assay [7] it was -0.504. In addition, the composite z-score was 0.35 in assay [8]; -0.299 in assay [9]; 0.733 in assay [10]; 1.31 in [11]; 0.254 in [13]; 1.38 in [14]. Besides, the composite z-score in [15] turned out to be 0.282; in assay [16], 0.45; in [17] it was 0.147; in assay [18], 2.04; in assay [19], 1.29; in assay [20] it was 0.312. The z-score in assay [4] was 0.378 (inactive); in assay [12] it was -1.74.
